According to paper PMC5540273 (PLoS ONE, 2017):

Key:
Details in all cases: concentration: 1 μM, replicates: in singlicate; n = 1
FGFR4 = test system: FGFR4
FGR = test system: FGR
FLT1 = test system: FLT1
FLT3-autoinhibited = test system: FLT3-autoinhibited
FLT3 = test system: FLT3
FLT4 = test system: FLT4
FRK = test system: FRK
FYN = test system: FYN
GAK = test system: GAK
GCN2(Kin.Dom.2,S808G) = test system: T1, GCN2(Kin.Dom.2,S808G)
T1 construct: gene EIF2AK4

GRK1 = test system: GRK1
GRK2 = test system: T2, GRK2
T2 construct: gene ADRBK1

GRK3 = test system: T3, GRK3
T3 construct: gene ADRBK2

GRK4 = test system: GRK4
GRK7 = test system: GRK7
GSK3A = test system: GSK3A
GSK3B = test system: GSK3B
HASPIN = test system: T4, HASPIN
T4 construct: gene GSG2

HCK = test system: HCK
HIPK1 = test system: HIPK1
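Also: KINOMEscan kinase panel screen.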

Compound	%Inh (FGFR4) [%]	%Inh (FGR) [%]	%Inh (FLT1) [%]	%Inh (FLT3-autoinhibited) [%]	%Inh (FLT3) [%]	%Inh (FLT4) [%]	%Inh (FRK) [%]	%Inh (FYN) [%]	%Inh (GAK) [%]	%Inh (GCN2(Kin.Dom.2,S808G)) [%]	%Inh (GRK1) [%]	%Inh (GRK2) [%]	%Inh (GRK3) [%]	%Inh (GRK4) [%]	%Inh (GRK7) [%]	%Inh (GSK3A) [%]	%Inh (GSK3B) [%]	%Inh (HASPIN) [%]	%Inh (HCK) [%]	%Inh (HIPK1) [%]
Cc1ccc(NC(=O)c2cccc(C#N)c2)cc1-c1ccc(C(=O)Nc2ccncc2)cc1 [GSK1398463]	25	47	33	21	0	12	92.9	22	14	0	0	0	20	11	0	20	9	0	37	0
CNc1nccc(-c2c(-c3ccc(F)cc3)ncn2C2CCN(C)CC2)n1 [SB-222903]	0	0	0	0	0	0	0	0	6	3	0	90	0	0	0	3	0	6	26	10
CS(=O)(=O)CCNCc1nc(-c2ccc3ncnc(Nc4ccc(OCc5cccc(F)c5)c(Cl)c4)c3c2)cs1.Cl [GW583340]	0	11	10	0	0	0	0	35	19	0	0	0	28	0	0	0	1	0	0	0
COc1ccc(Nc2nccc(N3CCC(NC(=O)Nc4ccc5c(c4)OCO5)C3)n2)cc1 (stereo not drawn) [GSK1379745]	4	28	37	0	45	12	14	3	11	2	13	0	20	15	0	0	7	13	0	0
Cn1ccc2ncnc(Oc3ccc(NC(=O)Nc4cccnc4)c(Cl)c3)c21	0	0	2	0	0	37	0	0	0	0	13	0	0	1	14	0	3	0	8	13
Cn1ccc2ncnc(Nc3ccc(Oc4cccc(Cl)c4)c(Cl)c3)c21	0	0	0	17	0	18	4	1	0	28	25	51	0	7	20	22	23	21	25	32
Fc1cccc(COc2ccc(Nc3ncnc4nn5ccccc5c34)cc2Cl)c1 [GW689066]	0	4	20	0	0	0	0	0	0	0	0	0	30	0	0	0	0	63	0	0
C[C@H]1CC[C@@H](C(=O)Nc2ccccc2)CN1c1cc(-c2ccc3c(N)n[nH]c3c2)nc(N)n1 [GSK2283293]	0	27	13	0	0	4	5	0	0	0	0	0	31	25	0	0	0	0	3	22
CC(C)(C)OC(=O)NC1CCCN(c2cc(-c3ccc4c(N)n[nH]c4c3)nc(N)n2)C1 (stereo not drawn) [GSK2286096]	14	4	9	0	0	0	2	26	42	0	0	0	0	0	0	0	11	1	0	0
